Records with an inconclusive call do not appear. Activity calls are given as the source filed them. Unless noted, the call rests on the fitted dose curve; in most records, active means well fitted curve in either direction with a large enough effect (not every such curve was filed as active); inconclusive means small, poorly fitted or top-dose-only effect, or another doubt; inactive means flat fitted curve, though single readings scatter.
Legend:
[1] = target: Lysosomal acid glucosylceramidase (Homo sapiens) (UniProt P04062); test: Glucocerebrosidase-p2 (AID 348; in the data active means potency below about 10 µM; further: potency means the concentration at half of the fitted maximal effect); settings: purified GBA, blue fluorogenic substrate, 40 min
Outline: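 Compounds titrated from 0.6 nM upwards against 0.2 nM enzyme in pH 5.9 citric acid/KH2PO4, taurocholate, tween-20; blue fluorogenic substrate 80 uM, 40 min room temperature, stopped and read Ex 365/Em 440 for AC50.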

[2] = Stat Signaling Pathway (AID 446); settings: ME-180 SIE beta-lactamase reporter, IL-6 stimulated, 5 h; at 7.69 µM (top of the series) unless noted;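 further: ME-180 cervical cancer cells given 40 pM IL-6 alongside compound; SIE-controlled beta-lactamase reporter measured as 460/530 nm FRET emission ratio; on the % scale 0 is the no-effect control and ±100 the full control effect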
Outline: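 ME-180 cells carrying a SIE-driven beta-lactamase reporter are stimulated with 40 pM IL-6 for 5 h at 37C in the presence of compound. The 460/530 nm FRET substrate ratio is read after 2.5 h at RT. Data are normalised to 300 pM IL-6 and to 125 nM JAK inhibitor controls.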

[3] = target: Glucocorticoid receptor (Homo sapiens) (UniProt P04150); test: GR-GFP Redistribution (AID 450;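 active means compounds whose dose series gives a full or clear partial fitted curve of increased nuclear translocation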; further: potency means the concentration at half of the fitted maximal effect); settings: U2OS GR-GFP nuclear translocation, laser cytometry, 2 h
[4] = target: Glucocorticoid receptor (Homo sapiens) (UniProt P04150); test: GR-EFC Redistribution (AID 451; calls by dose curve; further: potency means the concentration at half of the fitted maximal effect); settings: CHO-K1 GR-EFC translocation, beta-gal luminescence, 2 h
Outline: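 CHO-K1 cells expressing nuclear EA and GR-ED fragments of b-gal; compounds titrated up to 46 uM final, 2 h at 37 C. GR nuclear translocation read as complemented b-gal luminescence after 1 h RT detection.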

[5] = target: Mitogen-activated protein kinase 10 (Mus musculus) (UniProt Q61831); test: JNK3 AlphaScreen Assay (AID 530); settings: JNK3 lysate, c-Jun phosphorylation; series mostly up to 57.1 µM;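 further: kinase came from lysate of stimulated human HepG2 cells; signal reports phosphorylation of biotinylated GST-cJun 1-79 at Ser73 with 10 µM ATP; on the % scale 0 is the no-effect control and ±100 the full control effect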
Outline: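 Pre-activated (IL-1β/TNFα) JNK3 in HepG2 lysates phosphorylates biotin-GST-cJun(1-79), 10 uM ATP; anti-phospho-cJun(Ser73) AlphaScreen read at room temperature, pH 7.6 Tris buffer. Compounds pre-incubated 15 min as titrations.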

[6] = target: 3',5'-cyclic-AMP phosphodiesterase 4B (Homo sapiens) (UniProt Q07343); test: qHTS Assay for Inhibitors of PDE-IV (AID 607; active means well fitted activation curve with a large enough effect in the main read-out, with a control signal flat, not every such curve was filed as active; further: % of control where 0% means no effect); settings: HEK293 ACTOne CNG channel cells, membrane potential fluorescence; series mostly up to 22.9 µM
Outline: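 HEK293 ACTOne cells with CNG channel (1000/well), endogenous PDE4; membrane potential dye, compounds up to 22.9 uM final. Fluorescence Ex 535/Em 590; RO 20-1724 (100 uM final) as reference.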

[7] = Confirmation and Secondary Assay for Modulators of Hemoglobin Beta Chain Splicing at IVS2 654 locus (AID 910; active means well fitted curve in the direction sought with a large enough effect; an effect the other way counts as inactive or inconclusive;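 further: HeLa cells stably carrying EGFP split by mutant beta-globin IVS2-654 intron; % of control where 0% means no effect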); settings: HeLa EGFP-654 splicing reporter, GFP fluorescence, 48 h; series mostly up to 38.3 µM
Outline: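 HeLa cells stably expressing EGFP interrupted by β-globin IVS2-654 intron, seeded overnight in Opti-MEM/2% FCS, then treated 2 days at 37 °C. Restored splicing read as total peak GFP intensity per well by laser scanning cytometry (488 nm excitation, 500–520 nm emission); 500 nM antisense PNA as control.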

[8] = qHTS Assay for Identification of Small Molecule Agonists for Hypoxia Response Element Signaling Pathway (AID 914; active means well fitted activation curve with a large enough effect in the signal ratio, with a control signal flat, not every such curve was filed as active; the % refers to the signal ratio; further: potency means the concentration at half of the fitted maximal effect); settings: ME-180 HRE-bla reporter, beta-lactamase ratio, CoCl2, 17 h; activation: stronger effect = higher value
Outline: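 qHTS titration; ME-180 HRE-bla cells; EC50 CoCl2 co-treatment, 17 h at 37 degrees Celsius; CCF4 dye, ex 405nm, em 460nm and 530nm; %Activity from ratio; AC50.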

[9] = Confirmation and Secondary Assay for Modulators of Hemoglobin Beta Chain Splicing at IVS2 705 locus (AID 930; active means well fitted curve in the direction sought with a large enough effect; an effect the other way counts as inactive or inconclusive;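 further: HeLa cells stably expressing the EGFP-705 splicing reporter; GFP fluorescence per well restored by corrected splicing of the IVS2-705 intron in EGFP; % of control where 0% means no effect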); settings: HeLa EGFP-705 splicing reporter, GFP fluorescence, 48 h; series mostly up to 38.3 µM
Outline: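 Secondary splice-site specificity test uses HeLa expressing CMV-driven EGFP interrupted by IVS2-705; cells were treated 2 days at 37C with 500 nM antisense PNA as positive control.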

[10] = qHTS Assay for Lipid Storage Modulators (AID 1519; calls by dose curve); settings: Drosophila S3 cells, BODIPY lipid droplet/cell ratio, laser cytometry, cells loaded with oleic acid; for activity change, negative = inhibition: at 57.5 µM (top of the series)
Outline: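 Cells seeded at 5,000 per well were treated with compounds over a concentration series and loaded with oleic acid (400 uM, as added). Lipid droplet fluorescence (488 nm excitation, 500-530 nm channel) was read by laser-scanning cytometry and normalized to 20 uM Triacsin C.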

[11] = AP1 Signaling Pathway (AID 357); settings: ME-180 (cervical carcinoma) AP-1-bla reporter, EGF-induced, beta-lactamase ratio, 5 h; at 7.69 µM (top of the series) unless noted;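 further: ME-180 reporter cells stimulated with EGF at its EC50 level; on the % scale 0 is the no-effect control and ±100 the full control effect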
Outline: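 Modulation of EGF-driven AP-1 transcription was assessed with a beta-lactamase reporter in ME-180 cells. Compound and EC50 EGF were co-incubated 5 hours at 37 °C before 2.5-hour CCF4 loading at room temperature and dual-emission reading.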

[12] = target: Cytochrome P450 1A2 (Homo sapiens) (UniProt P05177); test: p450-cyp1a2 (AID 410; calls by dose curve;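 further: -100% = full effect of reference inhibitor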); settings: recombinant CYP1A2, luciferin-ME demethylation, luminescence; series mostly up to 57 µM
Outline: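 20nM CYP1A2 with 100uM Luciferin-ME (at Km) in 100mM KPO4; compound preincubated 10 min, NADPH regeneration added, 60 min at room temperature. Luciferin quantified by luminescence after detection reagent; normalized to 57 uM furafylline.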

[13] = NFAT Signaling Pathway (AID 444); settings: Jurkat NFAT-bla M1, carbachol, beta-lactamase ratio, 5 h; at 7.69 µM (top of the series) unless noted;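 further: carbachol stimulus at about its EC50 of 1 µM final; on the % scale 0 is the no-effect control and ±100 the full control effect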
Outline: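 Jurkat cells with NFAT-driven β-lactamase reporter and co-expressed M1 receptor, stimulated with carbachol (final 1 uM, ~EC50), compound titration, 5 h at 37 °C. CCF4 loaded 1 h at RT; 460/530 nm ratio gave %activity and AC50.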

[14] = target: Cytochrome P450 3A4 (Homo sapiens) (UniProt P08684); test: qHTS Assay for Activators of Cytochrome P450 3A4 (AID 885; active means well fitted curve in the direction sought with a large enough effect; an effect the other way counts as inactive or inconclusive; further: nearly all actives have a fitted effect of over 65% in size); settings: recombinant CYP3A4, Luciferin-PPXE luminescence, 60 min; series mostly up to 57.1 µM
Outline: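 Human CYP3A4 (20 nM) with Luciferin-PPXE at 25 uM (its KM) in 200 mM KPO4; 10 min compound preincubation, then NADPH regeneration and 60 min reaction at RT. Luciferin read by luminescence; normalized to 57 uM ketoconazole full inhibition.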

[15] = target: Dual specificity protein kinase CLK4 (Homo sapiens) (UniProt Q9HAZ1); test: qHTS Assay for Inhibitors of CDC-like Kinase 4 (Kinase-Glo Assay) (AID 1770; active means well fitted curve in the direction sought with a large enough effect; an effect the other way counts as inactive or inconclusive; further: on the % scale 0 is the no-effect control and ±100 the full control effect; nearly all actives have a fitted effect of over 65% in size); settings: recombinant Clk4, Kinase-Glo ATP depletion luminescence; series mostly up to 66.7 µM
Outline: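 Recombinant human Clk4 (25 nM) phosphorylated RS repeat peptide (100 uM) with 1 uM ATP in Tris pH 7.5/MgCl2/EGTA/DTT/Triton buffer for 4.5 h at room temperature. Residual ATP was quantified by Kinase-Glo luciferase luminescence.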

[16] = target: Dual specificity protein kinase CLK4 (Homo sapiens) (UniProt Q9HAZ1); test: qHTS Assay for Inhibitors of CDC-like Kinase 4 (ADP-Glo Assay) (AID 1771; active means well fitted curve in the direction sought with a large enough effect; an effect the other way counts as inactive or inconclusive; further: on the % scale 0 is the no-effect control and ±100 the full control effect; nearly all actives have a fitted effect of over 70% in size); settings: recombinant CLK4, ADP-Glo luminescence; series mostly up to 80 µM
Outline: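 25 nM Clk4 with 100 uM RS repeat peptide and 1 uM ATP (final) in buffer with 2 mM MgCl2, 0.5 mM EGTA, 2.5 mM DTT, 0.01% Triton X-100; 1 h at room temperature; ADP-Glo luminescence for ADP formed.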

[17] = target: Dual specificity protein kinase CLK4 (Homo sapiens) (UniProt Q9HAZ1); test: qHTS Assay for Inhibitors of CDC-like Kinase 4 (ADP-FP Assay) (AID 1795; active means well fitted curve in the direction sought with a large enough effect; an effect the other way counts as inactive or inconclusive; further: on the % scale 0 is the no-effect control and ±100 the full control effect; nearly all actives have a fitted effect of over 60% in size); settings: Transcreener ADP fluorescence polarization; series mostly up to 50 µM
Outline: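 Recombinant human Clk4 (6.25 nM) phosphorylated RS repeat peptide (100 uM) with 1 uM ATP in Tris pH 7.5/MgCl2/EGTA/DTT/Triton buffer for one hour. ADP was quantified by Transcreener competitive fluorescence polarization against an ADP calibration curve.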

[18] = target: Ubiquitin carboxyl-terminal hydrolase 1 (Homo sapiens) (UniProt O94782); test: Inhibitors of USP1/UAF1: Pilot qHTS (AID 504865; active means well fitted curve in the direction sought with a large enough effect; an effect the other way counts as inactive or inconclusive;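 further: rhodamine fluorescence freed from ubiquitin-rhodamine substrate followed over time; top concentration of the series differs between compounds; on the % scale 0 is the no-effect control and ±100 the full control effect; nearly all actives have a fitted effect of over 35% in size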); settings: purified USP1/UAF1, Ub-rhodamine cleavage fluorescence; series mostly up to 54.9 µM
Outline: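 USP1/UAF1 complex (1nM) preincubated with compound 15 min at room temperature, then Ub-Rho substrate (150nM final) added. Fluorescence read kinetically at 480/540 nm, 6 reads every 60 seconds. Buffer: 50mM HEPES pH 7.8, 0.5mM EDTA, 0.1 mg/ml BSA, 1mM TCEP, 0.01% Tween-20.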

[19] = measured here: cell count channel max response
[20] = measured here: lipid channel max response

Sequence of 3',5'-cyclic-AMP phosphodiesterase 4B (Homo sapiens) (Q07343 whole entry, looked up): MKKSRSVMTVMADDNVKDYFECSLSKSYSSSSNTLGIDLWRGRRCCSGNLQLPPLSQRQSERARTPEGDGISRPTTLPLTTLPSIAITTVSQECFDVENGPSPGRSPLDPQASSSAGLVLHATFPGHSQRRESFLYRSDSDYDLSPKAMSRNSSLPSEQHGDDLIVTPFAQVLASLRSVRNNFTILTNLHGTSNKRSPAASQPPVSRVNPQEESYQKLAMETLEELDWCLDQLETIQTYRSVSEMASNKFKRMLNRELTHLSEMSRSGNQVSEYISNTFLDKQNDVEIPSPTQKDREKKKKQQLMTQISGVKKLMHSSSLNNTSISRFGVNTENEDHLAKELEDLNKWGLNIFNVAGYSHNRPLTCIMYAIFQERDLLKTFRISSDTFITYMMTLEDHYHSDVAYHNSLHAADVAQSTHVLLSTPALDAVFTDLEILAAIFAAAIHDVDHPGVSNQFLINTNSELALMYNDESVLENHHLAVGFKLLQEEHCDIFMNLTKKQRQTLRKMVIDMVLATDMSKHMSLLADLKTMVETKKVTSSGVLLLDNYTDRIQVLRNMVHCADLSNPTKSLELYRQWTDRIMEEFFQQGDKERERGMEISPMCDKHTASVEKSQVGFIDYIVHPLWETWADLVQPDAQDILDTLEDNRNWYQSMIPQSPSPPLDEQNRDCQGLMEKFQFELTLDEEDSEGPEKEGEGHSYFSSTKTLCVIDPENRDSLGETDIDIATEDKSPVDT
Sequence of Lysosomal acid glucosylceramidase (Homo sapiens) (P04062 whole entry, looked up): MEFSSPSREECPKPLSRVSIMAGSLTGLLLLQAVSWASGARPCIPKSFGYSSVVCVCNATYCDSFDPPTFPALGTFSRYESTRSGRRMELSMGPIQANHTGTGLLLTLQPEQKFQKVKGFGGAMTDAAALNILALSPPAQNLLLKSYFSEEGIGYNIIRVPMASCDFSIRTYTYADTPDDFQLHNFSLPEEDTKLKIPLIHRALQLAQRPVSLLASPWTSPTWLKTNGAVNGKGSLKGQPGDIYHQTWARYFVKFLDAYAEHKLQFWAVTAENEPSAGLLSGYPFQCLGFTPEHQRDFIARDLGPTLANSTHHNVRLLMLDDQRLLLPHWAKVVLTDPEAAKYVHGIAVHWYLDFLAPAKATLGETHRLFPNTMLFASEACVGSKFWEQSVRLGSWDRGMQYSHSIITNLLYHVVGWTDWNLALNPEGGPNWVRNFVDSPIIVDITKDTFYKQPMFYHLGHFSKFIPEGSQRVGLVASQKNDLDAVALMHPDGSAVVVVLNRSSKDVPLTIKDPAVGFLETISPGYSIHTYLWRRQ
Sequence of Glucocorticoid receptor (Homo sapiens) (P04150 whole entry, looked up, the tested form may be a part): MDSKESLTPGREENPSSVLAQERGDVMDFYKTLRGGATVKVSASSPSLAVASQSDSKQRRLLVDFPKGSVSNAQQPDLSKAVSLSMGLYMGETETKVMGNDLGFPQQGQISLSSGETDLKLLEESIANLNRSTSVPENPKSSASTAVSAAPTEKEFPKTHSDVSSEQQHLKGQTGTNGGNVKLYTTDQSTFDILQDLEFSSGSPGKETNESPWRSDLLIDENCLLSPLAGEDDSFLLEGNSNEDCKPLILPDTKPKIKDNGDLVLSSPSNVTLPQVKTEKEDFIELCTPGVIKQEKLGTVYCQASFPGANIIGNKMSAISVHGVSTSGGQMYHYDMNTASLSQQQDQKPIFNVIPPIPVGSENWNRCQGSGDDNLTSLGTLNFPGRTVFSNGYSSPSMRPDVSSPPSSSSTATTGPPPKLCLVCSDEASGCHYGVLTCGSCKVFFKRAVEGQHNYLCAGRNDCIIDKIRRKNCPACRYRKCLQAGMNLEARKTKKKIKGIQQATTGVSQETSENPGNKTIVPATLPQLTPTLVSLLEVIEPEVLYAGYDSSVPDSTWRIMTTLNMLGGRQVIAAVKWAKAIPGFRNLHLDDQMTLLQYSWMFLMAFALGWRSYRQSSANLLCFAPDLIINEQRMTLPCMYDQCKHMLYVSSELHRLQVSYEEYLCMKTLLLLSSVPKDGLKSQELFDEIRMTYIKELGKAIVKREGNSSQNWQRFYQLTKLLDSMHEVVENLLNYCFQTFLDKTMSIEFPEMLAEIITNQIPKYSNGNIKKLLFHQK
Sequence of Dual specificity protein kinase CLK4 (Homo sapiens) (Q9HAZ1 whole entry, looked up): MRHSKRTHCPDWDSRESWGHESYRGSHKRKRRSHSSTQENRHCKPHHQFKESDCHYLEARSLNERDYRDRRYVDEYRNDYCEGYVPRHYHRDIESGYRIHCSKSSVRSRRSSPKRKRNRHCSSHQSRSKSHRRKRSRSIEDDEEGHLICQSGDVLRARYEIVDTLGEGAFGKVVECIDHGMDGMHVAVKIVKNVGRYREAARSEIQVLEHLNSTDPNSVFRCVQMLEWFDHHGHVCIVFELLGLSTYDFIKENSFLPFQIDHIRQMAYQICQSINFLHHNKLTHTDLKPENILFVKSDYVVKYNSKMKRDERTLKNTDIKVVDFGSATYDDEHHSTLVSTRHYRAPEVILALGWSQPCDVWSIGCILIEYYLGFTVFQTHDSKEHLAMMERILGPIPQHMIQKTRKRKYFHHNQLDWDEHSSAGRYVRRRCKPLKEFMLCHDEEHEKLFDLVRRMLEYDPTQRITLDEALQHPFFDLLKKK
Sequence of Ubiquitin carboxyl-terminal hydrolase 1 (Homo sapiens) (O94782 whole entry, looked up): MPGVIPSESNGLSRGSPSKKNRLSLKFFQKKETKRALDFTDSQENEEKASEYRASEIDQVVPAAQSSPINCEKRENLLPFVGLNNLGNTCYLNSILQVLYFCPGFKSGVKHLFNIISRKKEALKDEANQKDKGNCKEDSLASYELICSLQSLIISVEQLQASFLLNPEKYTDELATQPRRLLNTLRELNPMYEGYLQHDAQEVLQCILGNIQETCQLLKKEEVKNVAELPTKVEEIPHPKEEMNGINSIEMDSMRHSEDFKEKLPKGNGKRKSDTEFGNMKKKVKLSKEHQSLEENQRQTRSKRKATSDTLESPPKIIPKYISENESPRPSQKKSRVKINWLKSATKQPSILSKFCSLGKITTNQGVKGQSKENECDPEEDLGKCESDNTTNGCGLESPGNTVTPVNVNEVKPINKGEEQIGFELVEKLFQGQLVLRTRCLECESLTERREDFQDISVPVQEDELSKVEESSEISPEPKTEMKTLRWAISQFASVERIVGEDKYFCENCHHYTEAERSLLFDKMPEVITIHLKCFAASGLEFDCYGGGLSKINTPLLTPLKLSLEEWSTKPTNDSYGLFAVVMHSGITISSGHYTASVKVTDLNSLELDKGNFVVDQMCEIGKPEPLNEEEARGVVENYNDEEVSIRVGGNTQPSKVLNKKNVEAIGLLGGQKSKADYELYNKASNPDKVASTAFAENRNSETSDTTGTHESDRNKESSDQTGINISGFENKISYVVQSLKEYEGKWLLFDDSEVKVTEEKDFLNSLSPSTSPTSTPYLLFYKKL
Sequence of Cytochrome P450 3A4 (Homo sapiens) (P08684 whole entry, looked up): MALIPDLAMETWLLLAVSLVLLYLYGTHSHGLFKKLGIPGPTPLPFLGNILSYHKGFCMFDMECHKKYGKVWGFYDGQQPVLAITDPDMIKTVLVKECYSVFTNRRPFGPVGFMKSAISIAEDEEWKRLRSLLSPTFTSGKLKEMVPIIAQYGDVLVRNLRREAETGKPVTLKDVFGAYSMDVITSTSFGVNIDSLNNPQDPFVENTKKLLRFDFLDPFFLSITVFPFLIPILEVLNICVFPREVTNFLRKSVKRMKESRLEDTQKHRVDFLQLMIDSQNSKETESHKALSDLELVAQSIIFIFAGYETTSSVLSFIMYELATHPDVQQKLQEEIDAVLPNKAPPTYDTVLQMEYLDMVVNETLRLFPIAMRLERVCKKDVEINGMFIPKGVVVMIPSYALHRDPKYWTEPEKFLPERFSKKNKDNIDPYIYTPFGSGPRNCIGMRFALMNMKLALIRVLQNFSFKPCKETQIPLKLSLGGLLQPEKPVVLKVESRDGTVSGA
Sequence of Cytochrome P450 1A2 (Homo sapiens) (P05177 whole entry, looked up): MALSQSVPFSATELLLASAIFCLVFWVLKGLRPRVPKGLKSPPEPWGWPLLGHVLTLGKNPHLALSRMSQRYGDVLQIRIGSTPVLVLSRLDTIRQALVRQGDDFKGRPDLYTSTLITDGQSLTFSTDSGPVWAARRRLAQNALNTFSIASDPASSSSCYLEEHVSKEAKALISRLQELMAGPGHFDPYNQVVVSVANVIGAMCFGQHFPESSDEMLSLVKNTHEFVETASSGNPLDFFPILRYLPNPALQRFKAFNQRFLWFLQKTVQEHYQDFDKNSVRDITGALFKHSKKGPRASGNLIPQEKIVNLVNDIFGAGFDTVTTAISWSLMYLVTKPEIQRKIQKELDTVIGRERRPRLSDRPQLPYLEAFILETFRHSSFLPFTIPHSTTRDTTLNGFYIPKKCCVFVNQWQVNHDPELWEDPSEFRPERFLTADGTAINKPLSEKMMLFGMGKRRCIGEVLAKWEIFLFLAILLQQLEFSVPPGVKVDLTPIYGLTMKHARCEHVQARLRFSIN

| Compound | Potency [1] | activity, negative = inhibition [2] | Potency [3] | Potency [4] | outcome [5] | Potency [6] | outcome [7] | Potency [8] | outcome [9] | activity change, negative = inhibition [10] | max response [10, 19] [%] | max response [10, 20] [%] | activity change, negative = inhibition [11] | Potency [12] | activity change, negative = inhibition [13] | Potency [14] | Potency [15] | Potency [16] | Potency [17] | Potency [18] |
| --- | --- | --- | --- | --- | --- | --- | --- | --- | --- | --- | --- | --- | --- | --- | --- | --- | --- | --- | --- | --- |
| COc1ccccc1-c1cncnc1NCCN1CCOCC1 | > 11.4 µM (inactive) | 1.09% (inactive) | > 46 µM (inactive) | > 46 µM (inactive) | inactive | inactive | inactive | 2.51 µM (active) | inactive | 0.65% (inactive) | 4.25 | 4.66 |  |  |  |  |  |  |  |  |
| CC(=O)N1CCC2(CCCN(C(=O)Nc3cccc(F)c3)C2)CC1 | > 11.4 µM (inactive) | -6.7% (inactive) |  | > 46 µM (inactive) | inactive | inactive |  |  |  | -0.823% (inactive) | -12.4 | -13.5 | -2.22% (inactive) | inactive | 13.9% (inactive) | inactive |  |  |  |  |
| COc1ccc(-c2nc3cnc(Oc4ccccc4)nc3n(CCC#N)c2=O)cc1 | > 11.4 µM (inactive) | -20% (inactive) | > 9.22 µM (inactive) | > 46 µM (inactive) | inactive | inactive |  |  |  | 1.13% (inactive) | -12.9 | -14 |  |  | -15.1% (inactive) |  | inactive | inactive | inactive | inactive |
| COc1ccc(-c2nc3cnc(Nc4ccccc4)nc3n(Cc3cccs3)c2=O)cc1 | > 11.4 µM (inactive) |  | > 9.22 µM (inactive) | > 46 µM (inactive) | inactive | inactive |  | 3.16 µM (active) |  | 0.81% (inactive) | 23.8 | 23.5 | 19.7% (inactive) |  | 23.4% (inactive) |  | inactive | inactive | inactive | inactive |

Reference: PubChem BioAssay (NCATS)
